Assay outcomes: PubChem BioAssay, National Center for Advancing Translational Sciences (NCATS)
Most compounds without a hit are left out; they make up all but 19% or so of the library.
HT1080-NT tox: qHTS for induction of synthetic lethality in tumor cells producing 2HG: qHTS for the HT-1080-NT fibrosarcoma cell line; HT-1080-NT fibrosarcoma viability, CellTiter-Glo ATP luminescence, 48 h; Potency, µM (highest dose often 46.1 µM), inactives show top-dose activity, negative = less viability, hits mostly cytotoxic; actives 1.6% (n = 360,000);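 note: NT is the 2HG producing partner of a matched IDH1 knockdown line; 0% = DMSO-treated cells and -100% = media-only wells without cells; nearly all actives have a fitted effect of over 55% in size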
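HT-1080-NT; 750 cells/well; 5% FBS RPMI; 48 h compound, 37 degrees C; CellTiter-Glo luminescence; curve fitting and curve-class assignment.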
DT40 TDP1 CPT: qHTS for Inhibitors of human tyrosyl-DNA phosphodiesterase 1 (TDP1): qHTS in cells in presence of CPT. chicken DT40 Tdp1-/-;hTDP1 cells + 20 nM CPT, ATP luminescence, 48 h. Potency, µM (doses to about 46.2 µM), for inactives: top-dose activity change, negative = growth inhibition, actives largely listed as inhibitors. actives 12% (n = 420,000); note: nearly all actives have a fitted effect of over 55% in size
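Chicken DT40 Tdp1-/- cells stably complemented with human TDP1 were seeded at 400 cells/well in medium containing 20 nM camptothecin, exposed to pin-transferred compounds, and grown at 37 °C for at least 48 hr. Viability was read as ATP luminescence.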
KB-3-1 tox: qHTS assay for MDR1-selective chemotherapeutics: Primary screen using the parental adenocarcinoma cell KB-3-1; KB-3-1 viability, CellTiter-Glo ATP luminescence, 72 h; Potency, µM (doses to about 46.1 µM), actives largely listed as cytotoxic; actives 1.4% (n = 400,000); AID 1347075, 2019; note: nearly all actives have a fitted effect of over 60% in size
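Parental KB-3-1 viability, qHTS format: 72 h compound exposure, 37 °C; CellTiter-Glo; media-only wells and DMSO plates as controls; concentration-effect fits on corrected data.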
HT1080 IDH1KD tx: qHTS for induction of synthetic lethality in tumor cells producing 2HG: qHTS for the HT-1080-IDH1KD cell line; HT-1080 IDH1 knockdown viability, ATP luminescence, 48 h; Potency, µM (series often up to 46.1 µM), inactives show at the top dose activity, negative = toxicity, most hits filed as cytotoxic; actives 2% (n = 360,000);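 note: 0% = DMSO wells and -100% = cell-free medium wells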
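Knockdown cells (IDH1KD HT-1080) received compounds 2 h after plating at 750 cells/well and were kept 48 h at 37 °C in 5% FBS RPMI. A CellTiter-Glo luminescence read gave % activity for curve fitting.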
KB-V1 MDR tox: qHTS assay for MDR1-selective chemotherapeutics: Primary screen using the drug-selected MDR subline cells KB-V1 | KB-V1 MDR cells viability, CellTiter-Glo, 72 h | Potency, µM (doses to about 46.1 µM), actives largely listed as cytotoxic | actives 3.4% (n = 400,000) | AID 1347076, 2019; note: nearly all actives have a fitted effect of over 60% in size
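KB-V1, DMEM (no phenol red) + 10% FBS; cpd pin-transferred, titration series; 72 h, 37 degrees C; CellTiter-Glo, luminescence. Data normalized, curve-fit.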
DT40 TDP1 no CPT: qHTS for Inhibitors of human tyrosyl-DNA phosphodiesterase 1 (TDP1): qHTS in cells in absence of CPT. actives 15% (n = 420,000). DT40 Tdp1-/- hTDP1 cells, no CPT, ATP luminescence, 48 h. Potency, µM (highest dose often 46.2 µM), inactives show at the highest dose activity change, negative = growth inhibition, usual class: inhibitors; note: nearly all actives have a fitted effect of over 55% in size
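Stably hTDP1-transfected Tdp1-null chicken DT40 cells were treated with library compounds minus camptothecin and grown for at least 48 hr at 37 °C, after which cellular ATP was quantified by luminescence.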
The depositor's hits bear a star; i = inactive; ? = inconclusive; · = no result shown; [ ] = dose if it differs, or a comment. Calls come from the whole dose curve; as a rule, active = well fitted curve in the direction sought with a large enough effect; inconclusive = small, poorly fitted or top-dose-only effect, or another doubt; inactive = no such curve, though single readings can be large; an effect the other way counts as inactive or inconclusive. Unless noted, % is set by controls: 0 for no effect and ±100 for the full control effect; potency is the fitted concentration of half-maximal effect.

SMILES	HT1080-NT tox	DT40 TDP1 CPT	KB-3-1 tox	HT1080 IDH1KD tx	KB-V1 MDR tox	DT40 TDP1 no CPT
C=CCNC(=O)/C(C#N)=C/c1ccccc1[N+](=O)[O-]	-2%	-19%	i	1%	i	?
Cc1ccc2c(c1)N(C(=O)N1CCC(C(=O)NCc3ccco3)CC1)CC(C)O2 (stereo unspecified)	·	?	i	·	i	?
COc1ccc(Nc2c(-c3ccc(OC)cc3)nc3cnccn23)cc1	0%	?	i	4%	?	?
COc1ccc(C(=O)NC(=S)Nc2cccc(S(=O)(=O)N3CCOCC3)c2)cc1	15µM*	5.8µM*	5.8µM*	13µM*	5.2µM*	7.3µM*
CC(=O)NCCc1nc2ccccc2n1CCCCOc1ccc(Cl)cc1	·	21µM*	i	·	i	15µM*
Cc1ccc(-c2nn3c(=O)cc(CN4CCN(C(=O)Nc5cc(Cl)ccc5C)CC4)nc3s2)cc1	·	?	i	·	i	-2%
Cc1[nH]c2ccccc2c1C(=O)C(=O)NCc1nnnn1-c1ccc(F)cc1	-1%	-8%	i	0%	i	-25%
CCOC(=O)N1CCc2c(sc3c2c(=O)n(-c2ccc(CC)cc2)c(=O)n3CC(=O)c2ccccc2)C1	·	?	·	·	·	-15%
Cc1ccccc1NC(=S)N(Cc1ccccc1)Cc1cccnc1	-3%	0%	i	10%	?	-7%
Cc1ccc(-c2c(C(=O)N3CCN(c4cccc(C)c4)C(C)C3)oc(=O)c3ccccc23)cc1 (stereo unspecified)	·	15µM*	?	·	?	?
c1ccc2c(C3OCC4(CCCCC4)CO3)cccc2c1	-1%	-21%	i	3%	i	?
COCCCn1[nH]c2c3c(ccc2c1=O)C(=O)c1ccccc1C3=O	?	16µM*	?	?	15µM*	16µM*
CNC(=S)N/N=C/c1cn(Cc2ccc(F)cc2)c2ccccc12	-27%	16µM*	?	-28%	15µM*	10µM*
CCOc1ccccc1NC(=O)c1cn(C2CCCC2)c(=O)c2c1c1ccccc1n2C	·	13µM*	·	·	·	9.2µM*
CCOC(=O)c1cccc(Nc2cc(-c3ccccc3)ncn2)c1	·	15µM*	i	·	i	15µM*
Cc1ccc(NC(=O)CC(=O)Nc2ccc(C)cc2C)c(C)c1	2%	-11%	?	4%	i	0%
COCC(C)NC(=O)CCS(=O)(=O)c1nc(-c2ccc(OC)cc2)cc(C(F)(F)F)n1 (stereo unspecified)	?	4.1µM*	i	23µM*	i	4.6µM*
CS(=O)(=O)c1ccc(-c2nc(-c3ccc(F)cc3)c(-c3ccncc3)[nH]2)cc1	·	?	·	·	·	27µM*
CCOCCCNc1ccc(N2C(=O)CCCC2=O)cc1[N+](=O)[O-]	-2%	-1%	i	-3%	i	-3%
Cc1ccoc1C(=O)Nc1cccc2ccccc12	1%	9.2µM*	i	-3%	i	21µM*
COc1ccc(Br)cc1CNC(=O)c1cc2ccccn2n1	·	16µM*	i	·	i	?
C=CCNC(=O)c1c(N)n(-c2ccc3c(c2)OCO3)c2nc3ccccc3nc12	10%	12µM*	i	1%	i	13µM*
CCOc1cc(C2c3c(oc4ccc(F)cc4c3=O)C(=O)N2Cc2ccc(C)cc2)ccc1O (stereo unspecified)	·	1.3µM*	i	·	i	?
CCC(C)N(CC(=O)Nc1cccc(C)c1C)C(=O)CCl (stereo unspecified)	1.6µM*	?	?	1µM*	?	2.3µM*
Cc1cc(C)c(S(=O)(=O)NCCc2sc3nc(-c4ccc(F)cc4)nn3c2C)c(C)c1	·	?	·	·	·	21µM*
SMILES	HT1080-NT tox	DT40 TDP1 CPT	KB-3-1 tox	HT1080 IDH1KD tx	KB-V1 MDR tox	DT40 TDP1 no CPT
CCN(CC)CCCNC(=O)c1cc(-c2ccc(Cl)cc2)on1	?	?	i	?	i	23µM*
CCOc1ccc(C(=O)NCC(=O)N2CCN(C/C=C/c3ccccc3)CC2)cc1OCC	2%	?	i	1%	?	16µM*
CCOc1ccccc1Nc1nnc(SCC(=O)N2CCCC2)s1	0%	-10%	i	2%	i	-8%
Cc1ccccc1C(=O)N1CCN(c2ccc(NC(=O)c3ccc4c(c3)OCO4)cc2)CC1	?	13µM*	?	?	?	13µM*
CCOC(=O)N1CCN(C(=O)CSCC(=O)Nc2nc(-c3cccs3)cs2)CC1	0%	?	i	?	i	?
NS(=O)(=O)c1cccc(NC(=O)CCSc2ccc(Cl)cc2)c1	14%	?	i	27%	i	12µM*
CCC(=O)N1c2ccccc2C(C)(c2ccccc2)CC1(C)C (stereo unspecified)	·	-16%	i	·	i	-28%
O=C(O)c1ccc2c(c1)N(Cc1ccccc1)C(=O)c1ccccc1S2=O (stereo unspecified)	6%	?	i	-3%	?	-17%
CCc1cc2ccc(C)cc2nc1SCC(=O)Nc1c[nH]c(=O)[nH]c1=O	-5%	-14%	i	-1%	i	?
COc1cc2ncnc(NCc3ccccc3)c2cc1OC	0%	?	i	-5%	?	?
CCOc1ccccc1N1CCN(C(=O)c2ccc(S(=O)(=O)Nc3ccccc3)cc2)CC1	-17%	18µM*	?	-15%	i	?
CC(=O)c1c(N2CCN(C)CC2)nc(=S)n(-c2cc(C)ccc2C)c1C	-2%	6%	i	4%	i	-18%
COc1ccc(C(=O)Nc2ccnn2C2CCN(C(=O)c3cccnc3)CC2)cc1	0%	-15%	i	-1%	i	-28%
COc1ccc(C(=O)NC2CCCN(Cc3ccc(Cl)cc3)C2)c(OC)c1 (stereo unspecified)	?	16µM*	?	-17%	?	12µM*
O=C(CNC(=O)OCc1ccccc1)NC1CCCCCCC1	12%	-24%	i	12%	18µM*	-21%
COc1ccccc1Nc1ncnc2c1nc1n2CCCC1	·	7.3µM*	·	·	·	8.2µM*
